From the supplement of paper PMC10849652
Of roughly 8,800 targets only a part is listed; those with a hit were picked by preference. About 0.5% of all pairs of compound and target were hits.

Legend:
Assay in all cases: log2 fold change, soluble protein after heating vs DMSO (PISA); higher = thermal stabilisation; K562 lysate, 10 uM; active = over 0.2 and 3.5 SD of the protein, either way, in both replicates (recomputed)
[1] = compound: C#Cc1cccc(Nc2ncnc3cc(OCCOC)c(OCCOC)cc23)c1 [erlotinib]
Procedure, shortened: (§1)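 Log-two fold change in thermal stability relative to solvent controls is reported from duplicates. For each sample, crude K562 extract from dounce-homogenised pellets in PBS pH 7.4 with 1 mM MgCl2, at 1 mg/mL protein, was treated with 10 μM compound for 30 min. Aliquots heated for 3 min across 48°C-58°C were pooled, brought to 0.5% NP-40 at 4°C and cleared at 21,000xg for 90 min. The supernatant was quantified by TMTpro 16plex LC-MS/MS with channel sums equalised.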

[2] = compound: C/C(=N\NC(=O)C1=CC(=CC=C1)S(=O)(=O)N2CCOCC2)/C3=C(C=CC(=C3)Cl)O
Procedure, shortened: as §1

[3] = compound: C1=CC(=CC=C1C2=NC3=C(N2)C=C(C=C3)C(=O)N)OC4=CC=C(C=C4)Cl
Procedure, shortened: as §1

[4] = compound: C1=CC2=C(C=CC(=C2)/C=C\3/C(=O)NC(=NCC4=CC=CS4)S3)N=C1
Procedure, shortened: as §1

[5] = compound: C1=CC2=NC=CN=C2C=C1/C=C/3\C(=O)NC(=O)S3
Procedure, shortened: as §1

[6] = compound: C1=CC=C(C=C1)C2=NC(=C(N2)C3=CC=NC=C3)C4=CC(=C(C=C4)Cl)O
Procedure, shortened: as §1

[7] = compound: C1=CC=C2C(=C1)C3=NNC4=CC=CC(=C43)C2=O
Procedure, shortened: as §1

[8] = compound: C1CCN(C1)C(=O)NC2=CC=CC(=C2)NC3=NC=C(C(=N3)NCCC4=CN=CN4)Br
Procedure, shortened: as §1

[9] = compound: C1CN(CCC1(CC2=CC=C(C=C2)Cl)N)C3=NC=NC4=C3C=CN4
Procedure, shortened: as §1

[10] = compound: C1COCCN1CCN2C3=CC=CC=C3N=C2NC(=O)C4=CC(=CC=C4)[N+](=O)[O-] [IRAK-1-4 Inhibitor I]
Procedure, shortened: as §1

[11] = compound: C=CC(=O)N1CCC[C@@H](n2nc(-c3ccc(Oc4ccccc4)cc3)c3c(N)ncnc32)C1 [ibrutinib]
Procedure, shortened: as §1

[12] = compound: CC(=O)c1cnc2ccc(-c3cc(Cl)c(O)c(Cl)c3)nc2c1N[C@H]1CC[C@H](CN(C)C)CC1
Procedure, shortened: as §1

[13] = compound: CC(C)(C)Cn1c(N)nc2ccc(-c3[nH]c(C(C)(C)C)nc3-c3ccc(F)cc3)nc21 [ralimetinib]
Procedure, shortened: as §1

[14] = compound: CC(C)(O)CC(=O)NCCn1ccc2ncnc(Nc3ccc(Oc4cccc(C(F)(F)F)c4)c(Cl)c3)c21
Procedure, shortened: as §1

[15] = compound: CC(C)C1=C2N=C(C=C(N2N=C1)NCC3=CC=CC=C3)NCCCCCCN
Procedure, shortened: as §1

[16] = compound: CC1=C(C(CC(=O)N1)C2=CC=C(C=C2)C(F)(F)F)C(=O)NC3=C(C=C4C(=C3)C=NN4)F
Procedure, shortened: as §1

[17] = compound: CC1=C(C2=C(C=C1)C(=O)C3=CC=CC=C3N2CCCN)C
Procedure, shortened: as §1

[18] = compound: CC1=C(C=C(C=C1)NC(=O)C2=CC(=CC=C2)C(C)(C)C#N)NC3=CC4=C(C=C3)N=CN(C4=O)C
Procedure, shortened: as §1

[19] = compound: CC1=C(C=C(C=C1)NC(=O)C2=CC(=CC=C2)N(C)C)NC(=O)C3=CC=C(C=C3)O
Procedure, shortened: as §1

[20] = compound: CC1=CC=C(C=C1)SC2=C3C=C(SC3=CN=C2)C(=O)N
Procedure, shortened: as §1

Measured: log2 fold change

CHURC1 isoform 2 (UniProt Q8WUH1)
UniProt Q8WUH1, sequence (Q8WUH1 whole entry, looked up): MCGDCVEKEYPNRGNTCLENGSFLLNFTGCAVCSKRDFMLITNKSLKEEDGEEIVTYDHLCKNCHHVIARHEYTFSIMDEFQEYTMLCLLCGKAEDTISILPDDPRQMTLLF
inactive: [1] 0.05 | [2] -0.13 | [3] -0.021 | [4] -0.003 | [5] 0.015 | [6] 0.079 | [7] 0.002 | [8] -0.017 | [9] 0.058 | [10] -0.002 | [11] 0.055 | [12] 0.05 | [13] 0.027 | [14] -0.077 | [15] 0.07 | [16] -0.065 | [17] 0.057 | [18] 0.085 | [19] -0.102 | [20] 0.004

COTL1 (UniProt Q14019)
inactive: [1] -0.012 | [2] 0.04 | [3] 0.013 | [4] -0.006 | [5] -0.02 | [6] 0 | [7] 0.004 | [8] 0.022 | [9] 0.008 | [10] -0.03 | [11] 0.038 | [12] 0.001 | [13] -0.025 | [14] 0.049 | [15] -0.007 | [16] -0.055 | [17] 0.02 | [18] -0.019 | [19] -0.015 | [20] -0.004

DENND6A (UniProt Q8IWF6)
UniProt Q8IWF6, sequence (Q8IWF6 whole entry, looked up): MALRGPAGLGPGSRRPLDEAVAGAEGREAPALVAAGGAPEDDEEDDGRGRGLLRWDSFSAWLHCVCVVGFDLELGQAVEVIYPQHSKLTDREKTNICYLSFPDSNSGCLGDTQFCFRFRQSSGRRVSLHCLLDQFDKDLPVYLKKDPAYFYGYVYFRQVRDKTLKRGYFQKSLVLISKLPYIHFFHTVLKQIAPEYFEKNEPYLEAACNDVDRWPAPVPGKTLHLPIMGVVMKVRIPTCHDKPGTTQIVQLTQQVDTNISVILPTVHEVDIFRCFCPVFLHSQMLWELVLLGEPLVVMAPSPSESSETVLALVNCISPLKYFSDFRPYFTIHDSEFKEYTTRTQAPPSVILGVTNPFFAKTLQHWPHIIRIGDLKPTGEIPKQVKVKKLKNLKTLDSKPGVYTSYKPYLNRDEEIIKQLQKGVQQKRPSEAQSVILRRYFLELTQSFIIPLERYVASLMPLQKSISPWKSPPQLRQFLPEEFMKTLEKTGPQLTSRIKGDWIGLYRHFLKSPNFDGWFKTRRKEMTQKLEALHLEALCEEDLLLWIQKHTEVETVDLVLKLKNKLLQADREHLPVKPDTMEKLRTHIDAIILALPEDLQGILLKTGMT
inactive: [1] -0.019 | [2] 0.232 | [3] 0.004 | [4] 0.073 | [5] 0.048 | [6] 0.024 | [7] 0.003 | [8] 0.029 | [9] 0.083 | [10] 0.025 | [11] 0.014 | [12] 0.064 | [13] 0.052 | [14] -0.047 | [15] 0.037 | [16] 0.002 | [17] -0.03 | [18] 0.001 | [19] 0.022 | [20] 0.051

CUX1 isoform 3 (UniProt P39880)
UniProt P39880, sequence (P39880 whole entry, looked up): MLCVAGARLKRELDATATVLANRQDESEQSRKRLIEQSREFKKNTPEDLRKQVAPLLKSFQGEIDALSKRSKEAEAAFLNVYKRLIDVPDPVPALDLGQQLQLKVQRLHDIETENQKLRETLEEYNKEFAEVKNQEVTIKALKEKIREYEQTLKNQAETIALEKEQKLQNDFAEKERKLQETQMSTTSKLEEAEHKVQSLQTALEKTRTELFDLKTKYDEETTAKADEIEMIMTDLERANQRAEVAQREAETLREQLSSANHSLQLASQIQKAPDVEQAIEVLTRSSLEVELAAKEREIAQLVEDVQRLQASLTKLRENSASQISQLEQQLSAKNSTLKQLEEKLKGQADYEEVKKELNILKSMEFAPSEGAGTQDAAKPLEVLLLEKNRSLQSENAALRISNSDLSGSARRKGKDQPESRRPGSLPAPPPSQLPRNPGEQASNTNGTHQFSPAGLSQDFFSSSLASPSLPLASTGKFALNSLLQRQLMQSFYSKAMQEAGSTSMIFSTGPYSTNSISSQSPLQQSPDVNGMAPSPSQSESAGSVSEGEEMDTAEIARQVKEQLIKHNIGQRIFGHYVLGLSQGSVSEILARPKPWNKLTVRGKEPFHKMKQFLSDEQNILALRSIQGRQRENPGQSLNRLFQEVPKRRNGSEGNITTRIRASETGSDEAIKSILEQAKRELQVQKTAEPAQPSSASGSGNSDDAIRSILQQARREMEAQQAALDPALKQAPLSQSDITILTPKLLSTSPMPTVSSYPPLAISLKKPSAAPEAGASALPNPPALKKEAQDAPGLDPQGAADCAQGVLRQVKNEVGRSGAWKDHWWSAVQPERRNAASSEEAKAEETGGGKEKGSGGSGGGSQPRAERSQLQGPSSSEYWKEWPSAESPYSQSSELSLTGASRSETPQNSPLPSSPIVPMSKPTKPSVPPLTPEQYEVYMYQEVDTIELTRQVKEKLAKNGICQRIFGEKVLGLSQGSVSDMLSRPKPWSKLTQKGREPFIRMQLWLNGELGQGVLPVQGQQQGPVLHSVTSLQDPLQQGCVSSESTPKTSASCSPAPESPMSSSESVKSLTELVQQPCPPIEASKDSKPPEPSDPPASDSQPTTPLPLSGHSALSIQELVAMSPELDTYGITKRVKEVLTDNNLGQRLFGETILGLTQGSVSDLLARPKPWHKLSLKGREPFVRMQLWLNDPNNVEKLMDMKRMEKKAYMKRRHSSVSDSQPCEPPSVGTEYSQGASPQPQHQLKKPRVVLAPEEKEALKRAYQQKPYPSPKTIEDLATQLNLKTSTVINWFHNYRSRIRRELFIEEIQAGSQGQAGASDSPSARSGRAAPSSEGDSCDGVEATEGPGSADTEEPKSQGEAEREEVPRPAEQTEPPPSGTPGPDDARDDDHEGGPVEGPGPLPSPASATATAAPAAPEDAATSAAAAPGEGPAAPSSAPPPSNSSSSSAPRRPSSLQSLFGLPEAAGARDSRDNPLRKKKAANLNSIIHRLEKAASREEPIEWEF
inactive: [1] -0.015 | [2] -0.017 | [3] -0.007 | [4] 0.03 | [5] -0.049 | [6] -0.039 | [7] 0.003 | [8] -0.004 | [9] 0.07 | [10] 0.014 | [11] 0.073 | [12] 0.002 | [13] 0.003 | [14] -0.061 | [15] 0.017 | [16] -0.022 | [17] 0.003 | [18] -0.051 | [19] 0.012 | [20] 0.005

CNP (UniProt P09543)
inactive: [1] -0.005 | [2] -0.066 | [3] 0.002 | [4] -0.012 | [5] -0.022 | [6] 0.007 | [7] -0.004 | [8] -0.016 | [9] 0 | [10] -0.002 | [11] 0.024 | [12] 0.01 | [13] 0.028 | [14] 0.019 | [15] 0.022 | [16] 0.042 | [17] 0.038 | [18] -0.018 | [19] -0.015 | [20] 0.01

CIP2A (UniProt Q8TCG1)
inactive: [1] 0.057 | [2] 0.18 | [3] -0.086 | [4] 0.034 | [5] -0.019 | [6] 0.019 | [7] -0.11 | [8] -0.002 | [9] 0.02 | [10] 0.007 | [11] 0.022 | [12] 0.001 | [13] 0.052 | [14] -0.046 | [15] -0.03 | [16] 0.009 | [17] 0.003 | [18] 0 | [19] 0.059 | [20] -0.033

DOK1 (UniProt Q99704)
UniProt Q99704, sequence (Q99704 whole entry, looked up): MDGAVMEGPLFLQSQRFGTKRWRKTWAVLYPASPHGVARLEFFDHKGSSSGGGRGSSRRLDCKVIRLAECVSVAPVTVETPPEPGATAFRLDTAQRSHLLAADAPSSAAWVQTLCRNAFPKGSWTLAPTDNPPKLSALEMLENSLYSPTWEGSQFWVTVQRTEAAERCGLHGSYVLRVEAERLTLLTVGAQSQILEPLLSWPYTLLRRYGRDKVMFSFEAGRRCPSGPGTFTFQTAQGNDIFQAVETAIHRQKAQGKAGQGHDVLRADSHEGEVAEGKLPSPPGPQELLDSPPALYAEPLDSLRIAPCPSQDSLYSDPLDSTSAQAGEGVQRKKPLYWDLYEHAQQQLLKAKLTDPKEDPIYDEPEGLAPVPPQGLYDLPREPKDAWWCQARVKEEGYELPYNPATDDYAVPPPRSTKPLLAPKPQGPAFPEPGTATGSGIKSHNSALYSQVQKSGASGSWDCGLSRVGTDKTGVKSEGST
inactive: [1] -0.024 | [2] 0.051 | [3] 0.023 | [4] 0.015 | [5] 0.002 | [6] -0.041 | [7] -0.02 | [8] 0.021 | [9] 0.06 | [10] 0.021 | [11] 0.023 | [12] 0.01 | [13] 0.017 | [14] 0.014 | [15] -0.029 | [16] 0.137 | [17] 0.018 | [18] 0.017 | [19] 0.014 | [20] -0.135

DEF6 (UniProt Q9H4E7)
UniProt Q9H4E7, sequence (Q9H4E7 whole entry, looked up): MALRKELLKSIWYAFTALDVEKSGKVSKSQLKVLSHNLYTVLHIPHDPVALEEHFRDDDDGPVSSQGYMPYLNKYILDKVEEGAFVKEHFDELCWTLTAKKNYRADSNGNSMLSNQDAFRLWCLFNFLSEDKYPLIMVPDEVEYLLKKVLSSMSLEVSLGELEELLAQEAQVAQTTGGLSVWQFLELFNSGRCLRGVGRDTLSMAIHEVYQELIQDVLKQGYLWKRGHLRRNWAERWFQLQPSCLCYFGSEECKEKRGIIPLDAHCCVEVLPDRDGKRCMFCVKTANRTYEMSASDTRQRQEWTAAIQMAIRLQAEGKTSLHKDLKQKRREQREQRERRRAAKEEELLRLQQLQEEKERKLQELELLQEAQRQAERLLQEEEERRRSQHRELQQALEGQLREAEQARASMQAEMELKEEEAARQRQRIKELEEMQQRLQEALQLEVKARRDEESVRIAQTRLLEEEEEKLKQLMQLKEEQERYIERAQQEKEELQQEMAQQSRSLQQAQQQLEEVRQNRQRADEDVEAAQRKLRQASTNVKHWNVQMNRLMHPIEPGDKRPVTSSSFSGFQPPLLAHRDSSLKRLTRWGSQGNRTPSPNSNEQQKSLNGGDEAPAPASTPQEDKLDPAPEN
inactive: [1] 0.02 | [2] 0.07 | [3] -0.072 | [4] 0.067 | [5] -0.104 | [6] 0.016 | [7] -0.131 | [8] 0.05 | [9] 0 | [10] 0.019 | [11] 0.016 | [12] -0.007 | [13] 0.098 | [14] -0.014 | [15] 0.022 | [16] 0.028 | [17] -0.024 | [18] -0.026 | [19] 0.066 | [20] -0.001

DLG3 isoform 2 (UniProt Q92796)
inactive: [1] -0.048 | [2] -0.085 | [3] 0.073 | [4] 0.002 | [5] -0.046 | [6] -0.012 | [7] -0.013 | [8] 0.019 | [9] -0.001 | [10] -0.056 | [11] 0.034 | [12] 0.009 | [13] 0.124 | [14] 0.042 | [15] -0.005 | [16] 0.055 | [17] -0.009 | [18] -0.023 | [19] -0.033 | [20] 0.024

CKAP2 (UniProt Q8WWK9)
UniProt Q8WWK9, sequence (Q8WWK9 whole entry, looked up): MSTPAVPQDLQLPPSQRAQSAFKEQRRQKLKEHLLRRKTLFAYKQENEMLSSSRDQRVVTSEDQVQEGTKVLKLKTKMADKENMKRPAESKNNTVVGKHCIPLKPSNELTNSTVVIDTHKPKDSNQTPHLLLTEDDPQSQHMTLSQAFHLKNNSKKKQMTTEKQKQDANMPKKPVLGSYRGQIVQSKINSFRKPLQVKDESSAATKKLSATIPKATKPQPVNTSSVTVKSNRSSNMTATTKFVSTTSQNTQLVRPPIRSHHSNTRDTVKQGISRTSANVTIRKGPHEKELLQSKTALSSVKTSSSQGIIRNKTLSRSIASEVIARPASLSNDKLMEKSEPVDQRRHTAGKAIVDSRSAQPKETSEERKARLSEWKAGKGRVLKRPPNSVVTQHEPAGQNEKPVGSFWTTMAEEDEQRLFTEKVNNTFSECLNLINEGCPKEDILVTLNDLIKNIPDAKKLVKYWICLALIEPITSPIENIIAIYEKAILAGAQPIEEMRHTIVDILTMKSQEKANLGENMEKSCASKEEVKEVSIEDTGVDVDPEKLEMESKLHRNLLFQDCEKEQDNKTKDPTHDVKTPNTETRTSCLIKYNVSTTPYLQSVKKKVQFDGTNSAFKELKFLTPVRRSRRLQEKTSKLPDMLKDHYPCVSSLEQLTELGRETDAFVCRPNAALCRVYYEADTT
active: [7] -0.611
inactive: [1] 0 | [2] -0.158 | [3] -0.062 | [4] -0.148 | [5] -0.015 | [6] 0.006 | [8] -0.007 | [9] 0.046 | [10] 0.014 | [11] -0.065 | [12] -0.057 | [13] -0.017 | [14] 0.016 | [15] -0.053 | [16] -0.012 | [17] -0.004 | [18] 0.003 | [19] -0.027 | [20] 0.03

CRABP2 (UniProt P29373)
UniProt P29373, sequence (P29373 whole entry, looked up): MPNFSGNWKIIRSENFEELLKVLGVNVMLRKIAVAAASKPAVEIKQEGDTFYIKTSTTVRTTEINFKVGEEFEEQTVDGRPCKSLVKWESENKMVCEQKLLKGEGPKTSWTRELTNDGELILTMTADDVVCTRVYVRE
active: [8] 0.399
inactive: [1] 0.026 | [2] -0.112 | [3] -0.017 | [4] -0.063 | [5] 0.2 | [6] -0.042 | [7] -0.151 | [9] 0.309 | [10] -0.024 | [11] -0.039 | [12] 0.061 | [13] 0.097 | [14] -0.015 | [15] -0.002 | [16] 0.176 | [17] -0.088 | [18] -0.028 | [19] 0.082 | [20] -0.03

CIB1 (UniProt Q99828)
UniProt Q99828, sequence (Q99828 whole entry, looked up): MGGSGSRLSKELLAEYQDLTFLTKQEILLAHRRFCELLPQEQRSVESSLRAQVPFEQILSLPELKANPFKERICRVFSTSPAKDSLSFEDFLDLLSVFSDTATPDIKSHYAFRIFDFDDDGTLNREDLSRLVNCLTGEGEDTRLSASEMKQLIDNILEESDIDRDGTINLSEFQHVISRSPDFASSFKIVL
inactive: [1] -0.039 | [2] 0.126 | [3] 0.013 | [4] 0.042 | [5] -0.227 | [6] 0.023 | [7] 0.02 | [8] 0.045 | [9] 0.073 | [10] 0.026 | [11] 0.096 | [12] -0.137 | [13] 0.004 | [14] -0.056 | [15] -0.027 | [16] 0.007 | [17] -0.041 | [18] 0.042 | [19] -0.003 | [20] -0.066

CSTF2 (UniProt P33240)
UniProt P33240, sequence (P33240 whole entry, looked up): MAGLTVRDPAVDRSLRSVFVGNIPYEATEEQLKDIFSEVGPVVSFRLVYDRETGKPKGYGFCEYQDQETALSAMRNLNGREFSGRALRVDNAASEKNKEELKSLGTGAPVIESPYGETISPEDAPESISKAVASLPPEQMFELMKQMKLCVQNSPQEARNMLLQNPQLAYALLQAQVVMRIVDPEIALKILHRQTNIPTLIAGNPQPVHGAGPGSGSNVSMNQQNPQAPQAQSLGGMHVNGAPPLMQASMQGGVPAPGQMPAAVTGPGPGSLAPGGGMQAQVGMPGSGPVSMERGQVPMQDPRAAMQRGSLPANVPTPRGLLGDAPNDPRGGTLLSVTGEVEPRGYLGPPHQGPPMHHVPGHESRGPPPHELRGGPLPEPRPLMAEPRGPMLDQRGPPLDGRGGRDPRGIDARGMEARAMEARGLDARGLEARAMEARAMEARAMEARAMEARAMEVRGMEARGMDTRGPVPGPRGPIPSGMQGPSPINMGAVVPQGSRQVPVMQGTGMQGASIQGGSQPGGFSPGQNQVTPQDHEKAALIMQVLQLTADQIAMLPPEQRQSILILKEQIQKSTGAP
active: [11] 0.244
inactive: [1] -0.036 | [2] -0.002 | [3] 0.048 | [4] -0.048 | [5] 0.044 | [6] 0.011 | [7] -0.04 | [8] 0.002 | [9] 0 | [10] 0.053 | [12] -0.001 | [13] 0.025 | [14] -0.033 | [15] -0.022 | [16] -0.033 | [17] -0.02 | [18] -0.011 | [19] 0.052 | [20] 0.011

DNAJC5 (UniProt Q9H3Z4)
inactive: [1] -0.003 | [2] 0.037 | [3] -0.018 | [4] -0.021 | [5] 0.053 | [6] 0.033 | [7] 0 | [8] 0.049 | [9] -0.005 | [10] -0.012 | [11] -0.029 | [12] -0.072 | [13] -0.013 | [14] -0.043 | [15] -0.044 | [16] 0.06 | [17] -0.008 | [18] 0.048 | [19] -0.036 | [20] -0.116

DES (UniProt P17661)
inactive: [1] 0.014 | [2] 0.012 | [3] 0.023 | [4] -0.074 | [5] -0.016 | [6] -0.026 | [7] -0.018 | [8] 0.048 | [9] 0.1 | [10] 0.09 | [11] 0.044 | [12] 0 | [13] 0.025 | [14] -0.16 | [15] -0.01 | [16] -0.026 | [17] -0.045 | [18] 0.057 | [19] -0.017 | [20] -0.057

CUL1 (UniProt Q13616)
inactive: [1] -0.011 | [2] 0.006 | [3] 0.026 | [4] 0.01 | [5] 0.009 | [6] -0.011 | [7] 0.017 | [8] 0 | [9] -0.006 | [10] -0.013 | [11] 0.02 | [12] 0.005 | [13] -0.004 | [14] -0.016 | [15] -0.018 | [16] -0.014 | [17] 0.016 | [18] 0.02 | [19] -0.001 | [20] -0.01
